# In all, about 52,000 compounds went through this assay and about 1,700 (3.3%) were called active. What follows is part of a selection rich in actives, with near analogues and random picks from the rest. Unmarked numbers belong to inactive results. No stated cut-off is given here; in the data, active means survival mostly below about 52% (no sharp cut-off); inactive means mostly above about 56%.
# Tested on: Wild type
# Experiment: S. aureus survival, RN4220 and DeltatarO strains – OD600, teichoic acid synthesis inhibitors, primary screen (AID 463173)
# Conditions: S. aureus RN4220 wild type/DeltatarO growth, OD600, 18 h, hits give low values, screened at 18.75 µg/mL (by protocol)
row,Compound,survival
1,COc1ccc(CN(CCN)C2CC(C)N(C)CC2C)cc1 (centres undefined),105%
2,CCOc1cc(CNC(=O)C2CCN(c3nc4ccccc4[nH]3)CC2)cc(OCC)c1OCC,-3% (active)
3,O=C(CSc1nccn1Cc1ccccc1)Nc1nc2ccccc2s1,121%
4,O=c1c(=O)n(-c2ccccc2)ccn1Cc1cccc(C(F)(F)F)c1,108%
5,O=C(CSc1ncc(CO)n1Cc1ccc(Cl)cc1)NCc1ccc(F)cc1,14% (active)
6,C=CCn1cc(F)c(=O)n(CC=C)c1=O,109%
7,Cc1cccc(NC(=O)c2c(NC(=O)c3ccccc3)sc3c2CCCC3)c1,82%
8,O=C(O)c1cc(-c2ccccc2)nn1Cc1ccccc1,68%
9,COc1ccc(OCCCn2c(C)nc3cc(C)c(C)cc32)cc1,67%
10,CCn1c(CSc2ncccn2)nnc1SCC(=O)N1CCc2ccccc21,102%
11,CC1=C(C(=O)NCc2cccc(F)c2)C2(CCCCC2)OC1=O,10% (active)
12,CCc1cccc(NC(=O)CN(C)S(=O)(=O)c2ccc3c(c2)CCCN3C(C)=O)c1,83%
13,CN(Cc1ccccc1)C(=O)CSc1c2c(nc3ccc(Cl)cc13)CCCC2,0% (active)
14,CCOc1ccc(CNS(=O)(=O)c2c(C(=O)N3CCC(C)CC3)c(C)n(C)c2C)cc1OC,71%
15,CCOc1ccc(-c2c(C)nn3c(C)c(C(=O)NCCc4ccccc4)cnc23)cc1OCC,53%
16,COC(=O)c1c(NC(=O)COc2c(C)ccc(C)c2C)sc2c1CCC(C)C2 (centres undefined),11% (active)
17,CC(=O)Nc1cccc(NC(=O)CSc2ccc(-c3sc(-c4ccccc4)nc3C)nn2)c1,17% (active)
18,COc1cccc(CC(=O)NCc2ccc3c(c2)CCN3C(C)=O)c1,71%
19,COc1ccc(NC(=O)c2ccco2)cc1NC(=O)C(C)C,90%
20,Cc1ccccc1OCC(=O)OC1CCCN(C)C1 (centres undefined),90%
21,COc1ccc(CC(C)NS(=O)(=O)c2ccc3c(c2)CCN3S(C)(=O)=O)cc1OC (centres undefined),134%
22,CCc1nc2c(cnn2-c2ccc(C)cc2)c(=O)n1Cc1ccccc1,22%
23,CCc1ccc(C(=O)c2cn(CC(=O)Nc3cc(OC)ccc3OC)c3nc(C)ccc3c2=O)cc1,124%
24,CCOc1ccc(CCNC(=O)C2COc3ccccc3C2)cc1OCC (centres undefined),-2% (active)

row,Compound,survival
1,CCC1CCCCN1S(=O)(=O)c1cc2c3c(c1)CC(=O)N3CCC2 (centres undefined),95%
2,CCOC(=O)c1c(NC(=O)C2c3ccccc3Oc3ccccc32)sc2c1CCC(CC)C2 (centres undefined),65%
3,COc1ccc(NC(=O)c2cc3c(=O)n(Cc4cccs4)ccc3nc2C)c(OC)c1,83%
4,O=C(CSc1nc2ccsc2c(=O)n1Cc1ccc(F)cc1)NCc1ccc(Cl)cc1,81%
5,Cc1cccc(C(=O)Nc2sc3c(c2C(=O)Nc2ccccc2)CCC3)c1,67%
6,Cc1ccn2c(Nc3ccccc3C)c(-c3ccccn3)nc2c1,24% (active)
7,Cc1oc(-c2ccccc2Cl)nc1CS(=O)CC(=O)N1CCN(c2cccc(C(F)(F)F)c2)CC1 (centres undefined),129%
8,Cc1ccc2c(c1)N(C(=O)Nc1cccc(C)c1C)CCO2,89%
9,COc1ccc(-c2noc(CCC(=O)N(C)c3cc(Cl)ccc3OC)n2)cc1,20%
10,CCc1ccccc1N(C)C(=O)c1cnc(N2CCOCC2)c2ccccc12,65%
11,COc1cc(NC(=O)CSc2ncc3c(n2)-c2ccc(Cl)cc2N(Cc2ccccc2)S3(=O)=O)cc(OC)c1,65%
12,Cc1c2cnn(-c3ccccc3)c(=O)c2c(C)n1C(C)C(=O)NCc1cccc(Br)c1 (centres undefined),71%
13,O=C(NC1CCCCCC1)c1ccc(CS(=O)c2ccc(Br)cc2)o1 (centres undefined),94%
14,Cc1ccc(Nc2nc(Nc3ccc(C)c(C)c3)nc(N3CCOCC3)n2)cc1C,73%
15,COc1ccc(C(=O)/C=C/c2cn(CC(O)CN(CC(C)C)CC(C)C)c3ccccc23)cc1OC (centres undefined),60%
16,Cc1ccc(C)c(N2CCN(C(=O)c3cc(C)nc4c3c(C)nn4-c3cccc(F)c3)CC2)c1,0% (active)
17,CCN(CC)C(=O)c1ccc2c(c1)N(Cc1c(F)cccc1Cl)C(=O)c1ccccc1S2,16% (active)
18,COCCNC(=O)CSc1c2c(nc3cc(Cl)ccc13)CCCC2,71%
19,CCCCNC(=O)c1cc(-c2ccc(OC)cc2)nc2n[nH]c(-c3cccc([N+](=O)[O-])c3)c12,80%
20,O=C(Nc1ccccc1O)c1cccc(S(=O)(=O)Nc2ccccc2O)c1,108%
21,O=S1(=O)c2ccccc2N(Cc2cccc(Cl)c2)c2ccccc21,-2% (active)
22,COc1ccc(-c2noc(=O)n2Cc2ccccc2)cc1,128%
23,Cc1oc2ncn(CC(C)C)c(=O)c2c1C(=O)NCCCN(C)Cc1ccccc1,76%
24,Cc1ccc(C)c(N2CCN(S(=O)(=O)c3ccc4[nH]c5c(c4c3)CCCCC5)CC2)c1,89%

row,Compound,survival
1,O=C(CCn1ccc2cc(S(=O)(=O)N3CCCC3)ccc21)NCc1ccccc1F,83%
2,Cc1ccc(C)c(N2CCN(C(=O)Cn3cnc4nc5c(cc4c3=O)CCCC5)CC2)c1,76%
3,COc1ccc2c(c1)c1c(c(=O)n(CCc3ccccc3)c(=O)n1Cc1ccccc1)n2C,57%
4,Cc1nc2c(-c3ccc(F)cc3)c(C)nn2c(C)c1CCC(=O)NCc1ccc(Cl)cc1,91%
5,O=c1c2ccccc2n(Cc2ccccc2F)c(=O)n1-c1cccc(F)c1,75%
6,COc1cc2ccccc2cc1C(=O)Nc1ccc2oc(-c3ccc(F)cc3)nc2c1,81%
7,CC1CCN(C(=O)CSc2nc3c([nH]c4ccccc43)c(=O)n2-c2ccccc2)CC1,83%
8,COc1ccc(-c2nnc(C3CCN(C(=O)c4ccccc4F)CC3)o2)cc1,85%
9,Cc1ccc(-n2ncc3c(Nc4cccc(C)c4C)ncnc32)cc1,78%
10,COC(=O)c1cccc(NC(=O)c2nsc3ccccc23)c1,0% (active)
11,CCOc1ccc(CNC(=O)c2cc3c(s2)-c2ccccc2OC3)cc1,91%
12,O=S1(=O)C=C(Sc2nc3ccccc3s2)c2ccccc21,0% (active)
13,O=C(O)CCc1ccc(-c2ccccc2)n1Cc1ccco1,103%
14,O=C1c2[nH]nc(-c3ccc(F)cc3)c2C(c2ccccc2F)N1c1ccccc1 (centres undefined),4% (active)
15,Cc1cccc(N2CCN(c3ncnc4c3cnn4-c3ccc(Cl)cc3)CC2C)c1 (centres undefined),83%
16,CCN(c1ccccc1)S(=O)(=O)c1ccc(-c2cc(C)no2)s1,159%
17,COc1ccccc1CNC(=O)CCC1N=C2c3ccccc3N=C(SCC(=O)NCCc3ccccc3)N2C1=O (centres undefined),129%
18,N#Cc1cccc(NC(=O)C2CCN(c3cnccn3)CC2)c1,105%
19,Cc1ccc(-n2ncc(C(=O)N3CCN(Cc4ccccc4)CC3)c2C2CCN(C(=O)OC(C)(C)C)CC2)cc1,124%
20,COc1ccc(CNCc2ccc3c(c2)n(C)c(=O)n3C)cc1,90%
21,Cc1ccc(-c2nc(CS(=O)CC(=O)N3CCN(c4ccccc4)CC3)c(C)o2)cc1 (centres undefined),88%
22,O=C(Nc1ccc(N2CCN(c3ccc(F)cc3)CC2)c(C(=O)O)c1)c1ccccc1F,76%
23,O=C(Nc1ccc2oc(-c3cccnc3)nc2c1)c1ccc(-c2cccc(OC(F)(F)F)c2)o1,80%
24,CN(C)c1oc(/C=C/c2ccc(F)cc2)nc1C#N,87%

row,Compound,survival
1,Cc1nn(C)c(C)c1S(=O)(=O)N(CC(=O)NCCc1ccccc1)c1ccc(C(C)C)cc1,86%
2,Cc1cc(Nc2cc(Cl)ccc2C)n2nc(-c3ccccc3)nc2n1,93%
3,O=C(c1ccc(F)cc1)N1c2ncnn2C2(CCCCC2)[C@@H]2CCCC[C@@H]21,82%
4,CCc1ccc(OC(C)c2nc(-c3ccc(-n4cccc4)cc3)no2)cc1 (centres undefined),-4% (active)
5,CCCCCc1ccc(-c2ccc(Br)cc2)nc1,-3% (active)
6,CC(NC(=O)c1cccc(NC(=O)c2nsc3ccccc23)c1)c1ccccc1 (centres undefined),111%
7,Cc1ccc(-c2nc3ccccc3o2)cc1NC(=O)c1cccc2c(Cl)cccc12,62%
8,CC1CCN(CCCNC(=O)c2cc(Sc3ccc(F)cc3)nc3ccccc23)CC1,74%
9,Cc1nn(C(=O)c2cccc(F)c2)c(C)c1S(=O)(=O)N1CCCCCC1,84%
10,CCOc1ccc(CCNC(=O)c2cc3c(s2)-c2c(C)cccc2OC3)cc1,90%
11,Cc1nc2ccn(Cc3cccs3)c(=O)c2cc1C(=O)NCc1ccc(Cl)cc1,22%
12,Cc1ccccc1CCNC(=O)c1cc2cc(S(=O)(=O)N3CCCCC3)ccc2n1C,-3% (active)
13,CCc1ccccc1N1CC(c2nc3ccccc3n2Cc2cccc(C)c2)CC1=O (centres undefined),66%
14,COc1ccc(-c2nc3ccccc3n3c(-c4cccc(C)c4)c4c(=O)n(C)c(=O)n(C)c4c23)cc1OC,77%
15,O=C(CN1C2=NCCN2c2ccccc21)C12CC3CC(CC(C3)C1)C2,98%
16,O=C(COc1ccccc1Cl)OCc1cc(=O)n2nc(C3CCCCC3)sc2n1,71%
17,CS(=O)(=O)c1oc(-c2ccc(F)cc2)nc1S(=O)(=O)c1ccc(Cl)cc1,-1% (active)
18,CC1CCN(S(=O)(=O)c2ccc3c(c2)c(=O)c(C(=O)N2CCN(c4cccc(Cl)c4)CC2)cn3C)CC1,94%
19,COC(=O)c1ccc([C@@H]2Nc3c(cccc3C(F)(F)F)[C@@H]3C=CC[C@@H]32)cc1,3% (active)
20,Cc1ccc(CNc2nc3ccccc3c3nc(-c4cccc(C)c4)nn23)cc1,26%
21,CCOc1ccc(-c2oc3cc(Cl)ccc3c(=O)c2O)cc1OC,103%
22,CCC(=O)OCCCNc1nc(-c2ccc(Cl)cc2)nc2ccccc12,-2% (active)

# Reference: PubChem BioAssay AID463173 (ICCB-Longwood Screening Facility, Harvard Medical School, 2010)
